Assay results: the supplement of paper PMC6411743
± gives the standard deviation of the averaged measurements. Of roughly 5,400 targets only a part is listed; those with the largest changes were picked by preference.

These targets were tested with Nc1nc2c(ncn2[C@@H]2O[C@H](COP(=O)(O)OP(=O)(O)OP(=O)(O)O)[C@@H](O)[C@H]2O)c(=O)[nH]1 [guanosine triphosphate] (assay: NP40-soluble protein abundance relative to vehicle (solubility fold change) (ratio); higher = more soluble protein in presence of GTP). Details: concentration: 1mM.
Outline: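 Across three independent experiments, values are fold changes against the detergent-processed vehicle for each replicate, based on vsn-normalised intensities. The samples were Jurkat crude lysate treated with eight concentrations (0.1 to 10 mM) for 10 min at room temperature and then 3 min at 37 °C. Lysate was solubilised with 0.8% NP40 and benzonase, ultracentrifuged, and the supernatant analysed by TMT-labelled LC-MS/MS.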

Chain of UniProt Q6ZRS2 (Q6ZRS2 whole entry, looked up, one chain of several): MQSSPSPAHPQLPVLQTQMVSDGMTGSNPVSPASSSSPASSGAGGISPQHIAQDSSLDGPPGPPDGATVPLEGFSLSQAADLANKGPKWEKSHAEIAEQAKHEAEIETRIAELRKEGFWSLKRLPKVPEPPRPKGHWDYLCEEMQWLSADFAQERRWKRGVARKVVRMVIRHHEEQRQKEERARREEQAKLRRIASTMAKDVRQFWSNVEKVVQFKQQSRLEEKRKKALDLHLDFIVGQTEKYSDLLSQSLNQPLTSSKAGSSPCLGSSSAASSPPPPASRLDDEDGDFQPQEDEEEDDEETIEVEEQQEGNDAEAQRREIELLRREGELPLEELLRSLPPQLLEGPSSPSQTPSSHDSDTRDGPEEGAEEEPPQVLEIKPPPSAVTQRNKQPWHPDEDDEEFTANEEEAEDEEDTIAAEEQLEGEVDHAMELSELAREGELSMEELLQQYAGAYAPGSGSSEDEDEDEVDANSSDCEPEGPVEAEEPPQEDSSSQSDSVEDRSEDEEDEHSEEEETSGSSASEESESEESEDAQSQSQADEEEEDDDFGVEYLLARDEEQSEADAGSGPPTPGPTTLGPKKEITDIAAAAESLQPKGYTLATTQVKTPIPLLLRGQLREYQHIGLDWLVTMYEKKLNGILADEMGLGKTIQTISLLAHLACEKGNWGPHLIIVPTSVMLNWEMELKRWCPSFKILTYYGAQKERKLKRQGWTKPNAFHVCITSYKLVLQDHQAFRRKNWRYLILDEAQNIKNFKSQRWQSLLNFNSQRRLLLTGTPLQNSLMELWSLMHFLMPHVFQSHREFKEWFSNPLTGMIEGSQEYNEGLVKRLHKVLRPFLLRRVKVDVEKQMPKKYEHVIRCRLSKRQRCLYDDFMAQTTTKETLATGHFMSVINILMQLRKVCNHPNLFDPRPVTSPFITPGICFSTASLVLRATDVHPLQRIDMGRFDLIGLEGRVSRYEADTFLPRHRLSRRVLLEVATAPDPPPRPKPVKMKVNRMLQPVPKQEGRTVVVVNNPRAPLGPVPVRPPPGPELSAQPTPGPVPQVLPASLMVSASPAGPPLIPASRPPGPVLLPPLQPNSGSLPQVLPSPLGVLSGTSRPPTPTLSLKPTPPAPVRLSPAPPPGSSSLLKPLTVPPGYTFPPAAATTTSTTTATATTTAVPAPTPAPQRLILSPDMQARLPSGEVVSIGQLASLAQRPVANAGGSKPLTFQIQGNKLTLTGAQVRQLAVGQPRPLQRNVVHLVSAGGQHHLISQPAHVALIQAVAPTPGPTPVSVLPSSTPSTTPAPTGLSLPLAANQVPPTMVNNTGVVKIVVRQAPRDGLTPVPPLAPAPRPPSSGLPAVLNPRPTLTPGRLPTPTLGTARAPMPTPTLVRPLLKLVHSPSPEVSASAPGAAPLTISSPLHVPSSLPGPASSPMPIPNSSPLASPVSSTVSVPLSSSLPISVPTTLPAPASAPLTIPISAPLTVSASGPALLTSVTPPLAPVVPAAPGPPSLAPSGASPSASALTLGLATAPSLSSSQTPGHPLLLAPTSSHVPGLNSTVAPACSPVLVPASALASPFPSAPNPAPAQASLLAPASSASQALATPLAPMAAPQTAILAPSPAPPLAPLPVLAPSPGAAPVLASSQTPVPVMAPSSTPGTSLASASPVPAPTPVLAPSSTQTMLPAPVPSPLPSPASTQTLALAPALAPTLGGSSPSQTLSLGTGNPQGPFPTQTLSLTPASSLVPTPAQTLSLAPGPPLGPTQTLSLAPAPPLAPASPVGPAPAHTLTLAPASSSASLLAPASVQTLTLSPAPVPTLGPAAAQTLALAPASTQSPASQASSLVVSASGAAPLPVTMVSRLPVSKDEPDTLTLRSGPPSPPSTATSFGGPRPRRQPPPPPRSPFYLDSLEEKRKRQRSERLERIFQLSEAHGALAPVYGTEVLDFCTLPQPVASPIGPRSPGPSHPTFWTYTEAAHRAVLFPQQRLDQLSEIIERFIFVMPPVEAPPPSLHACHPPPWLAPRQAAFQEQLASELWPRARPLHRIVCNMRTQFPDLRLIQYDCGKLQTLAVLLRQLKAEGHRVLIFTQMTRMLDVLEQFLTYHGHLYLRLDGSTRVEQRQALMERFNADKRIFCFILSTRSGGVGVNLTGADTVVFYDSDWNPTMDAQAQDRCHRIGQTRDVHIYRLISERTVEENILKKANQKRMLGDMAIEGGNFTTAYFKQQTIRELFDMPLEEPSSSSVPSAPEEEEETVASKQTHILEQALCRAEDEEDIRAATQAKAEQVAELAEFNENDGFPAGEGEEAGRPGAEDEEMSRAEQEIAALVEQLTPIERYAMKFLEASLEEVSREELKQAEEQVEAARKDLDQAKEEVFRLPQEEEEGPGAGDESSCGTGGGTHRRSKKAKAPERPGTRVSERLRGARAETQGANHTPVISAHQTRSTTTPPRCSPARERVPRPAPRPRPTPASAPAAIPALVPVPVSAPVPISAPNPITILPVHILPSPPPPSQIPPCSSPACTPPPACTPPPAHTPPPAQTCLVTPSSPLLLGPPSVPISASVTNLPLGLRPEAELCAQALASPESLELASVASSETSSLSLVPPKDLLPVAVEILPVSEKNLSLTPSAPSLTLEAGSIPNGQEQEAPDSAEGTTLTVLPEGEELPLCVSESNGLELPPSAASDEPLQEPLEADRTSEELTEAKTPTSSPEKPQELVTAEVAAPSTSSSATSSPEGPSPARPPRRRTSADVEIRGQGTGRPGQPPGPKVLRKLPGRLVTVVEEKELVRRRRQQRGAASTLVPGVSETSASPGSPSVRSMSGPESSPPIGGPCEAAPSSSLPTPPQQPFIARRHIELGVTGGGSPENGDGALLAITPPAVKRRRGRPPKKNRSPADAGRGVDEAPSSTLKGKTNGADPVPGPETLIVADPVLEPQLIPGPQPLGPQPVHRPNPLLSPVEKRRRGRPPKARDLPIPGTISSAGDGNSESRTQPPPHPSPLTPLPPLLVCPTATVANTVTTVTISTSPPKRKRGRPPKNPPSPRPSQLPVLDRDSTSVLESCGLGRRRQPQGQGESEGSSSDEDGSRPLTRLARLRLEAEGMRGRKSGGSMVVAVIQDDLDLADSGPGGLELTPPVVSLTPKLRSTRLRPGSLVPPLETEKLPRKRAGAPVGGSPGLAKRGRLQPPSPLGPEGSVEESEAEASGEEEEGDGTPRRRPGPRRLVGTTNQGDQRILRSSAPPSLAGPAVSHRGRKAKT
Chain of UniProt P09234 (P09234 whole entry, one chain of several): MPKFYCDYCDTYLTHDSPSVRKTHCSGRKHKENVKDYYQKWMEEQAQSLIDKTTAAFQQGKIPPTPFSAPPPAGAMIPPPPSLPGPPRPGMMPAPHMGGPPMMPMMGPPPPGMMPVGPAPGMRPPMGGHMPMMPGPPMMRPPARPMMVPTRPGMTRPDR
Chain of UniProt Q16629 (Q16629 whole entry, one chain of several): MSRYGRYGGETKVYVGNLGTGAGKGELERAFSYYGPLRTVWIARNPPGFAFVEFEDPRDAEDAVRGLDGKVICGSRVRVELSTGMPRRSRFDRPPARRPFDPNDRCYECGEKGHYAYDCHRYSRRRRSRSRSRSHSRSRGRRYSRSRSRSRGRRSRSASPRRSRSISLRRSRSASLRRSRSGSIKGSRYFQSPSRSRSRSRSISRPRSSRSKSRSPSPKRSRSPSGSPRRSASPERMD
Chain of UniProt P01850 (P01850 whole entry): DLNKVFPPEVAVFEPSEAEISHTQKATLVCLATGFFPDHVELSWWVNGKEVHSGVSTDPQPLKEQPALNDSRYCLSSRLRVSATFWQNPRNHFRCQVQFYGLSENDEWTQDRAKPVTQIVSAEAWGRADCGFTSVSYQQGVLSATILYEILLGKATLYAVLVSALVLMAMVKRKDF
Chain of UniProt Q9BQ39 (Q9BQ39 whole entry, one chain of several): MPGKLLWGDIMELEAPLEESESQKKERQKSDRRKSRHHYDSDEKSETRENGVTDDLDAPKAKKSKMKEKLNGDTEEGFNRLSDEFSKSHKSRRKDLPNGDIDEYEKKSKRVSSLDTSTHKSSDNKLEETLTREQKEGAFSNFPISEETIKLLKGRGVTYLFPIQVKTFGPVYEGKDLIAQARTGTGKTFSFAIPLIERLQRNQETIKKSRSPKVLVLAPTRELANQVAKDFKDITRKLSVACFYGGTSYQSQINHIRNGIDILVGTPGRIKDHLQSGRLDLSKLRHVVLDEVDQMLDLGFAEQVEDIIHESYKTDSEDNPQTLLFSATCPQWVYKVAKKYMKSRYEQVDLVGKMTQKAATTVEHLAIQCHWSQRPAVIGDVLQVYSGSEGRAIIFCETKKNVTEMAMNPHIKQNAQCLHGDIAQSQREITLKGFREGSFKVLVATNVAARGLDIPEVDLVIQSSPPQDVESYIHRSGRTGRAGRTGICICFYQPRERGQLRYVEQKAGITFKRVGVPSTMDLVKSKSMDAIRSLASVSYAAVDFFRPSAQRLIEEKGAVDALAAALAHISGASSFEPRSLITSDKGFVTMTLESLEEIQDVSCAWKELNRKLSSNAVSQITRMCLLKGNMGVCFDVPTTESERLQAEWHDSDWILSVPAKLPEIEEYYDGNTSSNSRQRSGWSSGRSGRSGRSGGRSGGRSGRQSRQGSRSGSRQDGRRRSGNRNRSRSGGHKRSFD
Chain of UniProt Q6UW02 (Q6UW02 whole entry, one chain of several): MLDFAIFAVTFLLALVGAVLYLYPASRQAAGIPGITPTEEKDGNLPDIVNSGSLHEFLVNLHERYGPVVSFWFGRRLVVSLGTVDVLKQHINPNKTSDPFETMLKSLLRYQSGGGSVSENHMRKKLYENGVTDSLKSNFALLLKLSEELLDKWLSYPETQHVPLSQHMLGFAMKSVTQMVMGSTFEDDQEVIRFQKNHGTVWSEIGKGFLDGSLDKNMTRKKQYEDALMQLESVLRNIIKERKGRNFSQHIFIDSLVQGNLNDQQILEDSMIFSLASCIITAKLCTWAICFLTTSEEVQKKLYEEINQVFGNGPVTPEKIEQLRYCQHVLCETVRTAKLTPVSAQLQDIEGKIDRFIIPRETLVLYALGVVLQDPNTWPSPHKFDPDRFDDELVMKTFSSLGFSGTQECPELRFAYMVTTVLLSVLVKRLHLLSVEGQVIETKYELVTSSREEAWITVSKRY

Target	NP40-soluble protein abundance
A0A087WVC1|Q9BQ39 (UniProt Q9BQ39)	1.4 ± 0.089
A8MXF6|B7ZBD5|Q9UBK7|Q9UBK7-2|Q9UBK7-3|Q9UNT1|Q9UNT1-2|Q9UNT1-3 (UniProt Q9UNT1+Q9UBK7+B7ZBD5+A8MXF6)	1.02 ± 0.032
D6RIH7|Q9UM22 (UniProt Q9UM22)	0.91 ± 0.12
A6NHB5|A6NHN7|Q14202|Q14202-2 (UniProt Q14202)	1.18 ± 0.092
G3V5T0|O43708 (UniProt O43708)	0.879 ± 0.058
A0A0C4DFX4|Q6ZRS2|Q6ZRS2-2|Q6ZRS2-3 (UniProt Q6ZRS2)	1.3 ± 0.042
B8ZZ10|Q9NQ29|Q9NQ29-2|Q9NQ29-3 (UniProt Q9NQ29)	1.91 ± 0.18
E9PGC0|P20936|P20936-2|P20936-4 (UniProt P20936)	1.02 ± 0.11
A0A087WYN9|Q7Z478 (UniProt Q7Z478)	1.66 ± 0.28
D6R938|E9PBG7|E9PF82|Q13557|Q13557-10|Q13557-11|Q13557-12|Q13557-3|Q13557-4|Q13557-5|Q13557-6|Q13557-8|Q13557-9 (UniProt Q13557)	1.07 ± 0.14
E9PFN5|Q9Y2Q3 (UniProt Q9Y2Q3)	0.895 ± 0.036
A8MQB8|G3V0J0|Q06787|Q06787-2|Q06787-3|Q06787-4|Q06787-5|Q06787-6|Q06787-7|Q06787-8|Q06787-9 (UniProt Q06787)	1.05 ± 0.065
F8W8G5|P10242|P10242-10|P10242-11|P10242-2|P10242-4|P10242-7|P10242-8|P10242-9 (UniProt P10242)	1.08 ± 0.073
C9JWC4|Q8NCD3|Q8NCD3-2|Q8NCD3-3 (UniProt Q8NCD3)	1.15 ± 0.069
A0A0B4J1R7|Q96B45 (UniProt Q96B45)	1.02 ± 0.17
A0A0U1RRH6|O94880|O94880-2 (UniProt O94880)	1.15 ± 0.12
H3BMU3|O60268|O60268-3 (UniProt O60268)	1.01 ± 0.18

Target	NP40-soluble protein abundance
E9PHG5|Q6UW02|Q6UW02-2 (UniProt Q6UW02)	1.01 ± 0.075
E9PSH8|P07766 (UniProt P07766)	0.986 ± 0.071
E9PPH5|Q9BTT0|Q9BTT0-3 (UniProt Q9BTT0)	0.978 ± 0.05
A0A087X256|Q2M389 (UniProt Q2M389)	0.973 ± 0.048
F8VQE1|Q9UHB6|Q9UHB6-2|Q9UHB6-4|Q9UHB6-5 (UniProt Q9UHB6)	1.16 ± 0.11
A0A087X1B9|P02792 (UniProt P02792)	1.44 ± 0.11
A0A087WUC6|E9PI68|Q15005|E9PL01 (UniProt Q15005)	0.899 ± 0.025
H0YKX3|Q15004 (UniProt Q15004)	1.07 ± 0.081
A0A087WZV8|A0A0G2JN66 (UniProt P01850)	1.002 ± 0.0081
A0A087WYN2|J3KSS7|Q9NZ52|Q9NZ52-4 (UniProt Q9NZ52)	0.957 ± 0.09
A0A0C4DGS0|P56556 (UniProt P56556)	1.05 ± 0.1
E7EW84|Q8TAG9 (UniProt Q8TAG9)	0.959 ± 0.064
C9JRJ5|Q9UGP4 (UniProt Q9UGP4)	1 ± 0.043
A0A0A0MRR7|P09234 (UniProt P09234)	1.25 ± 0.068
A0A0B4J1Z1|C9JAB2|Q16629|Q16629-2|Q16629-3|Q16629-4 (UniProt Q16629)	1.57 ± 0.23
A0A0A0MRF6|Q99996|Q99996-2|Q99996-3|Q99996-5|Q99996-6 (UniProt Q99996)	1.08 ± 0.049

Same assay, conditions: concentration: 2mM

Target	NP40-soluble protein abundance
A0A087WVC1|Q9BQ39 (UniProt Q9BQ39)	1.89 ± 0.23
A8MXF6|B7ZBD5|Q9UBK7|Q9UBK7-2|Q9UBK7-3|Q9UNT1|Q9UNT1-2|Q9UNT1-3 (UniProt Q9UNT1+Q9UBK7+B7ZBD5+A8MXF6)	1.01 ± 0.084
D6RIH7|Q9UM22 (UniProt Q9UM22)	0.896 ± 0.13
A6NHB5|A6NHN7|Q14202|Q14202-2 (UniProt Q14202)	1.31 ± 0.14
G3V5T0|O43708 (UniProt O43708)	0.867 ± 0.063
A0A0C4DFX4|Q6ZRS2|Q6ZRS2-2|Q6ZRS2-3 (UniProt Q6ZRS2)	1.44 ± 0.17
B8ZZ10|Q9NQ29|Q9NQ29-2|Q9NQ29-3 (UniProt Q9NQ29)	1.95 ± 0.12
E9PGC0|P20936|P20936-2|P20936-4 (UniProt P20936)	0.997 ± 0.072
A0A087WYN9|Q7Z478 (UniProt Q7Z478)	1.77 ± 0.29
D6R938|E9PBG7|E9PF82|Q13557|Q13557-10|Q13557-11|Q13557-12|Q13557-3|Q13557-4|Q13557-5|Q13557-6|Q13557-8|Q13557-9 (UniProt Q13557)	1.08 ± 0.15
E9PFN5|Q9Y2Q3 (UniProt Q9Y2Q3)	0.906 ± 0.043
A8MQB8|G3V0J0|Q06787|Q06787-2|Q06787-3|Q06787-4|Q06787-5|Q06787-6|Q06787-7|Q06787-8|Q06787-9 (UniProt Q06787)	1.24 ± 0.0061
F8W8G5|P10242|P10242-10|P10242-11|P10242-2|P10242-4|P10242-7|P10242-8|P10242-9 (UniProt P10242)	1.08 ± 0.086
C9JWC4|Q8NCD3|Q8NCD3-2|Q8NCD3-3 (UniProt Q8NCD3)	1.18 ± 0.025
A0A0B4J1R7|Q96B45 (UniProt Q96B45)	1.09 ± 0.11
A0A0U1RRH6|O94880|O94880-2 (UniProt O94880)	1.16 ± 0.065
H3BMU3|O60268|O60268-3 (UniProt O60268)	0.95 ± 0.15

Target	NP40-soluble protein abundance
E9PHG5|Q6UW02|Q6UW02-2 (UniProt Q6UW02)	1.04 ± 0.061
E9PSH8|P07766 (UniProt P07766)	0.958 ± 0.085
E9PPH5|Q9BTT0|Q9BTT0-3 (UniProt Q9BTT0)	0.94 ± 0.045
A0A087X256|Q2M389 (UniProt Q2M389)	0.975 ± 0.028
F8VQE1|Q9UHB6|Q9UHB6-2|Q9UHB6-4|Q9UHB6-5 (UniProt Q9UHB6)	1.16 ± 0.1
A0A087X1B9|P02792 (UniProt P02792)	1.55 ± 0.054
A0A087WUC6|E9PI68|Q15005|E9PL01 (UniProt Q15005)	0.882 ± 0.05
H0YKX3|Q15004 (UniProt Q15004)	1.04 ± 0.12
A0A087WZV8|A0A0G2JN66 (UniProt P01850)	1.01 ± 0.042
A0A087WYN2|J3KSS7|Q9NZ52|Q9NZ52-4 (UniProt Q9NZ52)	0.915 ± 0.13
A0A0C4DGS0|P56556 (UniProt P56556)	1.08 ± 0.12
E7EW84|Q8TAG9 (UniProt Q8TAG9)	1.08 ± 0.082
C9JRJ5|Q9UGP4 (UniProt Q9UGP4)	0.955 ± 0.025
A0A0A0MRR7|P09234 (UniProt P09234)	1.36 ± 0.052
A0A0B4J1Z1|C9JAB2|Q16629|Q16629-2|Q16629-3|Q16629-4 (UniProt Q16629)	1.58 ± 0.16
A0A0A0MRF6|Q99996|Q99996-2|Q99996-3|Q99996-5|Q99996-6 (UniProt Q99996)	1.1 ± 0.056
